Assay outcomes deposited in PubChem BioAssay by National Center for Advancing Translational Sciences (NCATS).
Compounds with a hit are over-represented: about 0.87% of the library has one in this group of screens.
FEN1 inh-1: inhibitors of human flap endonuclease 1; Potency, µM (highest dose often 114 µM), usual class: inhibitors; Recombinant FEN1 flap cleavage, fluorescence, 15 min; 390,000 compounds, 0.35% hits; P39748; note: nearly all actives have a fitted effect of over 65% in size
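Steps: FEN1 (10 nM) dispensed; compound added by pin tool; 15 min at room temperature; substrate added to 50 nM final; reads at 0 min and 15 min; data normalized and fitted (four-parameter Hill).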
WRN helicase inh: WRN helicase (human) inhibition. Q14191. WRN helicase unwinding, fluorescent forked duplex, kinetic. Potency, µM (top dose mostly 114 µM), hits mostly inhibitors. 360,000 compounds, 0.46% hits. AID 651768; note: nearly all actives have a fitted effect of over 55% in size
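Screening of the MLSMR collection measured strand separation of a quenched forked DNA duplex (100 nM) by 20 nM WRN with 2 mM ATP, all final. Compounds were preincubated with enzyme 15 min at room temperature.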
APE1 inh: blocks human APE1 abasic DNA cleavage; P27695; recombinant APE1, TAMRA/BHQ-2 abasic DNA cleavage fluorescence; Potency, µM (doses to about 65.8 µM), most hits filed as inhibitors; 350,000 compounds, 0.35% hits; note: nearly all actives have a fitted effect of over 55% in size
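Endonuclease cleavage of a quenched abasic-site DNA duplex (50 nM) by APE1 (0.75 nM) was tracked by TAMRA dequenching. Compounds were preincubated with enzyme 15 min at room temperature; data normalized to buffer-only and DMSO wells plus NSC13755 control.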
RECQ1 inh: RECQ1 (human) helicase inhibition; P46063; RECQ1 DNA unwinding, red fluorescence kinetic read; Potency, µM (top dose mostly 57.3 µM), hits mostly inhibitors; 240,000 compounds, 0.54% hits; AID 2549; note: nearly all actives have a fitted effect of over 30% in size
Target sequence (P46063 whole entry, looked up): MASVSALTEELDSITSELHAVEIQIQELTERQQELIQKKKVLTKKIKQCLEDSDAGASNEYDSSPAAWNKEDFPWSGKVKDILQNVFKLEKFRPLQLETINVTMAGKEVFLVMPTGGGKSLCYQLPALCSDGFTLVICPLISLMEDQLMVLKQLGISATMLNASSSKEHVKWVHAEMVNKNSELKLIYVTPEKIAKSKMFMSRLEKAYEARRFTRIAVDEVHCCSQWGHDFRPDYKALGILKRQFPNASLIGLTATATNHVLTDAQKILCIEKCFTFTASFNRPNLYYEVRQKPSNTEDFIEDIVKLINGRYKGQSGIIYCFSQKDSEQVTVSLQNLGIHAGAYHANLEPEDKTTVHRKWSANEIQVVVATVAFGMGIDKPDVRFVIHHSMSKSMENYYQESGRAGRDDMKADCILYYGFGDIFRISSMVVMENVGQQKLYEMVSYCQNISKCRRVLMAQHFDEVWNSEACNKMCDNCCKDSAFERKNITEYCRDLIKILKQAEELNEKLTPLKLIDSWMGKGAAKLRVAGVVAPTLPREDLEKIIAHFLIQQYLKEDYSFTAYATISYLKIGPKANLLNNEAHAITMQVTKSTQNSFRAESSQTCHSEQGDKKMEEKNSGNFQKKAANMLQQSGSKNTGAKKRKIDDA
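50 nM RECQ1T1 preincubated 15 min with compound in Tris pH 8.0 buffer with MgCl2, DTT, Tween-20 and 2.5 ug/ml poly(dI-dC); started with 200 nM TAMRA/BHQ-2 forked duplex and 2 mM ATP. Unwinding read as fluorescence (525/598 nm), two reads 2 h apart.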
BLM helicase inh: blocks DNA unwinding by human BLM helicase; P54132; Potency, µM (titrated, usually from 56.1 µM), actives largely listed as inhibitors; 350,000 compounds, 0.2% hits; recombinant BLM DNA unwinding, fluorescence dequenching; note: nearly all actives have a fitted effect of over 35% in size
FEN1 inh-2: confirmation of human FEN1 inhibitors; shares compounds with FEN1 inh-1; FEN1 flap cleavage, TAMRA/BHQ2 fluorogenic DNA substrate; Potency, µM, actives largely listed as inhibitors; 880 compounds, 79% hits; AID 720498; note: nearly all actives have a fitted effect of over 60% in size
Hits are given with their value; [ ] = another dose, or the depositor's remark. Calls come from the whole dose curve; as a rule, active = well fitted curve in the direction sought with a large enough effect; inconclusive = small, poorly fitted or top-dose-only effect, or another doubt; inactive = no such curve, though single readings can be large; an effect the other way counts as inactive or inconclusive.

Results for Cc1cc(Cl)ccc1OCC(=O)N1CCC(c2nc3ccccc3o2)CC1 ?
FEN1 inh-1: inactive; BLM helicase inh: inactive

How did CN(C)CCNc1ccc2ncn3c4ccc(O)cc4c(=O)c1c23 do in these assays?
FEN1 inh-1: 8.9µM; WRN helicase inh: inconclusive; FEN1 inh-2: 4.8

How did CCc1nnc(NS(=O)(=O)c2ccc(NC(=S)Nc3ccc(F)cc3)cc2)s1 do in these assays?
FEN1 inh-1: inactive; WRN helicase inh: inactive; APE1 inh: inactive; RECQ1 inh: inactive; BLM helicase inh: inactive

What do the screens show for `C=C1C=C(C(F)F)n2ncc(C(=O)NCCc3ccc(OC)c(OC)c3)c2N1`?
APE1 inh: inactive

What do the screens show for `CCc1ccc(NC(=O)C2CCN(c3nnc(-n4c(C)ccc4C)s3)CC2)cc1`?
FEN1 inh-1: inactive; BLM helicase inh: inactive

Results for COc1cc2c(oc(=O)c3cc(C)cc(OC)c32)c2c(C3OC(C)C(O)C(C)(O)C3O)ccc(O)c12 (centres undefined) ?
FEN1 inh-1: 3.55µM; WRN helicase inh: inconclusive; FEN1 inh-2: 0.849

What do the screens show for `Cc1nc2cc(-c3ccc(Br)cc3)[nH]n2c(=O)c1Cl`?
FEN1 inh-1: inactive; WRN helicase inh: inactive; APE1 inh: inactive; BLM helicase inh: inactive

How did CC(=O)Nc1sc2c(c1-c1nc3ccccc3s1)CCNC2 do in these assays?
FEN1 inh-2: 3.4

Results for COc1ccc(/C=C2/SC(=S)N(c3ccc(S(=O)(=O)Nc4nccs4)cc3)C2=O)cc1 ?
FEN1 inh-1: 50µM; WRN helicase inh: inconclusive; APE1 inh: inactive; RECQ1 inh: inconclusive; BLM helicase inh: inactive; FEN1 inh-2: 60

Results for CC(=O)Nc1sc2c(c1-c1nc3ccccc3s1)CCN(C(C)C)CC2 ?
FEN1 inh-2: 24

How did CCN(CC)Cc1cc2[nH]c3c4ccc(Cl)cc4ncc3c2cc1OC do in these assays?
FEN1 inh-1: 14µM; WRN helicase inh: inactive; APE1 inh: inconclusive; RECQ1 inh: inactive; BLM helicase inh: inactive; FEN1 inh-2: inconclusive

How did CCc1ccc(C(=O)c2cn(CC(=O)Nc3ccc4c(c3)OCO4)c3ccc(OC)cc3c2=O)cc1 do in these assays?
FEN1 inh-1: 32µM; BLM helicase inh: 14µM; FEN1 inh-2: 67

Results for COc1ccccc1NC(=O)C1=C(C)Nc2nc(SCc3ccc(Cl)cc3)nn2C1c1ccccc1Cl (centres undefined) ?
FEN1 inh-1: inactive; BLM helicase inh: inactive

Results for CCN1C(=O)/C(=C\N(C(C)=O)c2ccccc2)OC1=S ?
FEN1 inh-1: inactive; WRN helicase inh: inactive; APE1 inh: inactive; RECQ1 inh: inactive; BLM helicase inh: inactive

Results for COc1ccccc1CNC(=O)c1oc2ccc3c(c2c1C)C(=O)CC(C)(C)O3 ?
FEN1 inh-1: inactive; BLM helicase inh: inactive

Results for Cc1ccc(-n2c(=O)c3c(c4cc(C)ccc4n3C)n(CC(=O)Nc3ccc(F)cc3)c2=O)cc1 ?
FEN1 inh-1: inactive; BLM helicase inh: inactive

Results for CSc1ccc(CCNC(=O)CCc2c(C)nc3c4cccnc4nn3c2C)cc1 ?
FEN1 inh-1: inactive; BLM helicase inh: inactive

How did CCCN1CCN(CCCNC(=O)c2cc3c(Cl)nc4ccccc4c3s2)CC1 do in these assays?
FEN1 inh-1: 45µM; BLM helicase inh: inactive; FEN1 inh-2: inconclusive

What do the screens show for `COc1cc(OC)c(-c2c3cc(O)c(=O)cc-3oc3cc(O)c(O)cc23)cc1OC`?
FEN1 inh-1: 50µM; WRN helicase inh: 2.4µM; APE1 inh: 25µM; RECQ1 inh: 10µM; BLM helicase inh: inactive; FEN1 inh-2: 34

How did Cc1ccc2oc(=O)c3cc(C(=O)NCCCN4CCCCCC4)sc3c2c1 do in these assays?
FEN1 inh-1: inconclusive; WRN helicase inh: inactive[11.6 µM]; APE1 inh: inactive; BLM helicase inh: inactive; FEN1 inh-2: inconclusive

How did CC1(C)Cc2c(C#N)c(N3CCN(C(=O)c4ccco4)CC3)nc(-c3ccco3)c2CS1 do in these assays?
FEN1 inh-1: inconclusive; WRN helicase inh: 40µM; APE1 inh: inactive; RECQ1 inh: inactive; BLM helicase inh: inconclusive; FEN1 inh-2: inconclusive

How did O=S(=O)(c1ccc(NC(=S)Nc2ccccc2)cc1)N1CCOCC1 do in these assays?
FEN1 inh-1: inactive; WRN helicase inh: inactive; APE1 inh: inactive; RECQ1 inh: inactive; BLM helicase inh: inactive

Results for Cc1ccc(Oc2coc3cc(OC(=O)c4cccs4)ccc3c2=O)cc1 ?
FEN1 inh-1: inactive; WRN helicase inh: inactive; APE1 inh: inactive; RECQ1 inh: inactive; BLM helicase inh: inactive
